Laboratory results: PubChem BioAssay AID1159580 (chemical genetic matrix, 2015)
Hit rate of the full screen: of about 5,500 compounds, about 2,000 (36%) were called active. Inconclusive results (about 18%) are left out. Cut-off read from the data, not from the text of the source: active = normalized growth mostly below about 0.91 (no sharp cut-off); inconclusive = no clear call, values can overlap the other calls; inactive = mostly above about 0.92. This is one part of the list.

Experiment: chemical genetic growth profiling, strain panel (AID 1159580);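 note: tested at 20 µM; growth read once vehicle control cultures reached saturation at 30 °C; 1 = growth at the plate median or of vehicle wells; lower values mean less growth of the strain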
Settings: S. cerevisiae deletion strains, growth OD
[1] = locus YNL322C, strain KRE1, stronger effect = lower value
[2] = locus YPL241C, strain CIN2, stronger effect = lower value

Measured: normalized growth

CC[C@H](C)C(=O)O[C@H]1CCC=C2C=C[C@H](C)[C@H](CC[C@@H]3C[C@@H](O)CC(=O)O3)[C@H]21
inactive: locus YAL040C, strain CLN3, stronger effect = lower value 1.01 | locus YCL061C, strain MRC1 (second series), stronger effect = lower value 0.995 | locus YDR363W, strain ESC2, stronger effect = lower value 1.02 | locus YER002W, strain NOP16, stronger effect = lower value 0.976 | locus YJR075W, strain HOC1, stronger effect = lower value 0.988 | locus YNL128W, strain TEP1, stronger effect = lower value 0.947 | locus YNL175C, strain NOP13, stronger effect = lower value 0.985 | locus YNL197C, strain WHI3, stronger effect = lower value 0.987 | locus YNL224C, strain SQS1, stronger effect = lower value 0.98 | [1] 0.995 | locus YOR083W, strain WHI5 (second series), stronger effect = lower value 0.999 | [2] 0.994

CC[C@H](C)C(=O)O[C@H]1CCC=C2C=C[C@H](C)C(CCC3C[C@@H](O)CC(=O)O3)[C@H]21 (stereo not given in full)
inactive: locus YAL026C, strain drs2, stronger effect = lower value 1.02 | locus YAL030W, strain snc1, stronger effect = lower value 0.997 | locus YBL061C, strain skt5, stronger effect = lower value 1.01 | locus YBR009C, strain hhf1, stronger effect = lower value 1 | locus YBR021W, strain FUR4, stronger effect = lower value 0.958 | locus YBR023C, strain chs3, stronger effect = lower value 1.01 | locus YBR171W, strain sec66, stronger effect = lower value 1.02 | locus YBR229C, strain ROT2, stronger effect = lower value 0.983 | locus YBR231C, strain swc5, stronger effect = lower value 0.95 | locus YBR279W, strain paf1, stronger effect = lower value 1 | locus YCL011C, strain gbp2, stronger effect = lower value 1.01 | locus YCL016C, strain dcc1, stronger effect = lower value 0.997 | locus YCL029C, strain bik1, stronger effect = lower value 0.969 | locus YCL061C, strain MRC1, stronger effect = lower value 1 | locus YCL069W, strain vba3, stronger effect = lower value 1 | locus YCR088W, strain abp1, stronger effect = lower value 1.01 | locus YDL005C, strain med2, stronger effect = lower value 0.988 | locus YDL035C, strain GPR1, stronger effect = lower value 0.981 | locus YDL040C, strain nat1, stronger effect = lower value 1 | locus YDL074C, strain BRE1, stronger effect = lower value 0.957 | locus YDL101C, strain DUN1, stronger effect = lower value 0.989 | locus YDL134C, strain PPH21, stronger effect = lower value 1.01 | locus YDL185W, strain tfp1, stronger effect = lower value 0.978 | locus YDL192W, strain arf1, stronger effect = lower value 0.972 | locus YDR001C, strain nth1, stronger effect = lower value 1 | locus YDR069C, strain doa4, stronger effect = lower value 1.01 | locus YDR101C, strain arx1, stronger effect = lower value 0.974 | locus YDR150W, strain NUM1, stronger effect = lower value 0.997 | locus YDR159W, strain sac3, stronger effect = lower value 1.04 | locus YDR162C, strain NBP2, stronger effect = lower value 0.987 | locus YDR195W, strain ref2 1 | locus YDR297W, strain sur2, stronger effect = lower value 1 | locus YDR318W, strain mcm21, stronger effect = lower value 0.992 | locus YDR334W, strain swr1, stronger effect = lower value 0.997 | locus YDR335W, strain msn5, stronger effect = lower value 0.999 | locus YDR388W, stronger effect = lower value 0.981 | locus YDR392W, strain spt3, stronger effect = lower value 0.989 | locus YDR502C, strain sam2, stronger effect = lower value 1.02 | locus YEL003W, strain gim4, stronger effect = lower value 1.02 | locus YEL037C, strain rad23, stronger effect = lower value 1 | locus YEL061C, strain CIN8 (second series), stronger effect = lower value 0.999 | locus YEL061C, strain CIN8, stronger effect = lower value 0.99 | locus YER015W, strain faa2, stronger effect = lower value 1.01 | locus YER016W, strain bim1, stronger effect = lower value 0.999 | locus YER110C, stronger effect = lower value 0.968 | locus YER111C, strain swi4, stronger effect = lower value 0.995 | locus YER155C, strain BEM2 (second series), stronger effect = lower value 1.02 | locus YER155C, strain BEM2, stronger effect = lower value 0.967 | locus YER167W, strain BCK2, stronger effect = lower value 0.99 | locus YFR010W, strain ubp6, stronger effect = lower value 1.03 | locus YGL078C, strain dbp3, stronger effect = lower value 0.971 | locus YGL086W, strain mad1, stronger effect = lower value 0.956 | locus YGL167C, strain pmr1, stronger effect = lower value 0.996 | locus YGL173C, strain kem1, stronger effect = lower value 1.01 | locus YGL227W, strain vid30, stronger effect = lower value 1 | locus YGL240W, strain doc1, stronger effect = lower value 1.02 | locus YGL248W, strain PDE1, stronger effect = lower value 0.998 | locus YGL253W, strain hxk2, stronger effect = lower value 1.01 | locus YGR135W, strain pre9, stronger effect = lower value 1 | locus YGR252W, strain gcn5, stronger effect = lower value 1.03 | locus YHR013C, strain ard1, stronger effect = lower value 0.947 | locus YHR027C, strain rpn1, stronger effect = lower value 1.02 | locus YHR030C, strain SLT2, stronger effect = lower value 0.982 | locus YHR079C, strain IRE1 (second series), stronger effect = lower value 0.98 | locus YHR094C, strain hxt1, stronger effect = lower value 0.981 | locus YHR129C, strain ARP1, stronger effect = lower value 0.987 | locus YHR142W, strain chs7, stronger effect = lower value 1.01 | locus YHR200W, strain rpn10, stronger effect = lower value 0.978 | locus YIL066C, strain RNR3, stronger effect = lower value 0.989 | locus YIL073C, strain SPO22, stronger effect = lower value 0.975 | locus YIL125W, strain kgd1, stronger effect = lower value 0.99 | locus YIR030C, strain dcg1, stronger effect = lower value 0.981 | locus YJL092W, strain hpr5, stronger effect = lower value 1.01 | locus YJL095W, strain BCK1 (second series), stronger effect = lower value 1.01 | locus YJL095W, strain BCK1, stronger effect = lower value 1.03 | locus YJL115W, strain asf1, stronger effect = lower value 1 | locus YJL129C, strain trk1, stronger effect = lower value 1.04 | locus YJL134W, strain LCB3, stronger effect = lower value 0.977 | locus YJL154C, strain vps35, stronger effect = lower value 1 | locus YJL164C, strain tpk1, stronger effect = lower value 1.01 | locus YJL166W, strain qcr8, stronger effect = lower value 1.02 | locus YJL168C, strain set2, stronger effect = lower value 0.975 | locus YJL187C, strain SWE1 (second series), stronger effect = lower value 0.994 | locus YJL187C, strain SWE1, stronger effect = lower value 1 | locus YJR043C, strain POL32, stronger effect = lower value 0.978 | locus YKL068W, stronger effect = lower value 0.987 | locus YKL085W, strain MDH1 (second series), stronger effect = lower value 0.966 | locus YKL085W, strain MDH1, stronger effect = lower value 0.966 | locus YKL160W, strain elf1, stronger effect = lower value 1.01 | locus YKL190W, strain CNB1, stronger effect = lower value 0.993 | locus YKR001C, strain vps1, stronger effect = lower value 0.973 | locus YKR026C, strain gcn3, stronger effect = lower value 0.981 | locus YKR091W, strain srl3, stronger effect = lower value 1 | locus YLL001W, strain dnm1, stronger effect = lower value 1.01 | locus YLL026W, stronger effect = lower value 1.01 | locus YLL041C, strain sdh2, stronger effect = lower value 1 | locus YLR027C, strain aat2, stronger effect = lower value 1.01 | locus YLR039C, strain RIC1, stronger effect = lower value 1.15 | locus YLR058C, strain SHM2, stronger effect = lower value 0.989 | locus YLR102C, strain apc9, stronger effect = lower value 0.973 | locus YLR221C, strain rsa3, stronger effect = lower value 1.02 | locus YLR258W, strain gsy2, stronger effect = lower value 1.01 | locus YLR262C, strain YPT6, stronger effect = lower value 1.07 | locus YLR268W, strain sec22, stronger effect = lower value 0.954 | locus YLR320W, strain mms22, stronger effect = lower value 1.02 | locus YLR330W, strain CHS5, stronger effect = lower value 0.991 | locus YLR342W, strain FKS1 (second series), stronger effect = lower value 1.03 | locus YLR342W, strain FKS1, stronger effect = lower value 1.01 | locus YLR357W, strain rsc2, stronger effect = lower value 1.01 | locus YLR370C, strain arc18, stronger effect = lower value 1 | locus YLR371W, strain rom2, stronger effect = lower value 0.955 | locus YLR384C, strain iki3, stronger effect = lower value 1.01 | locus YLR418C, strain cdc73, stronger effect = lower value 1 | locus YML016C, strain PPZ1, stronger effect = lower value 0.999 | locus YML032C, strain rad52, stronger effect = lower value 1.03 | locus YML120C, strain ndi1, stronger effect = lower value 1.02 | locus YML124C, strain tub3, stronger effect = lower value 0.983 | locus YMR058W, strain fet3, stronger effect = lower value 1.01 | locus YMR078C, strain ctf18, stronger effect = lower value 0.997 | locus YMR125W, strain sto1, stronger effect = lower value 1.02 | locus YMR129W, stronger effect = lower value 1 | locus YMR205C, strain PFK2, stronger effect = lower value 1.01 | locus YMR223W, strain ubp8, stronger effect = lower value 0.995 | locus YMR231W, strain pep5, stronger effect = lower value 0.996 | locus YMR307W, strain GAS1, stronger effect = lower value 1.07 | locus YNL067W, strain RPL9B, stronger effect = lower value 1 | locus YNL071W, strain lat1, stronger effect = lower value 1 | locus YNL209W, strain ssb2, stronger effect = lower value 1.02 | locus YNL233W, strain BNI4, stronger effect = lower value 1.01 | locus YNL248C, strain rpa49, stronger effect = lower value 1.02 | locus YNL250W, strain rad50, stronger effect = lower value 0.977 | locus YNL271C, strain bni1, stronger effect = lower value 0.977 | locus YNL298W, strain CLA4, stronger effect = lower value 0.968 | locus YNL307C, strain MCK1, stronger effect = lower value 0.978 | locus YNL322C, strain KRE1 (second series), stronger effect = lower value 1.01 | [1] 0.989 | locus YNR049C, strain mso1, stronger effect = lower value 1.01 | locus YNR052C, strain pop2, stronger effect = lower value 0.966 | locus YOL012C, strain htz1 0.865 | locus YOL147C, strain pex11, stronger effect = lower value 0.994 | locus YOR001W, strain rrp6, stronger effect = lower value 1.01 | locus YOR061W, strain CKA2, stronger effect = lower value 0.985 | locus YOR069W, strain VPS5, stronger effect = lower value 0.981 | locus YOR070C, strain gyp1, stronger effect = lower value 1.02 | locus YOR080W, strain dia2, stronger effect = lower value 1 | locus YOR083W, strain WHI5, stronger effect = lower value 1.01 | locus YOR106W, strain vam3, stronger effect = lower value 1.04 | locus YOR136W, strain idh2, stronger effect = lower value 0.977 | locus YOR144C, strain elg1, stronger effect = lower value 0.977 | locus YOR184W, strain ser1, stronger effect = lower value 0.957 | locus YOR265W, strain rbl2, stronger effect = lower value 1 | locus YOR270C, strain vph1, stronger effect = lower value 0.999 | locus YOR290C, strain snf2, stronger effect = lower value 0.991 | locus YOR316C, strain cot1, stronger effect = lower value 0.983 | locus YPL051W, strain arl3, stronger effect = lower value 1.02 | locus YPL078C, strain atp4, stronger effect = lower value 1.01 | locus YPL106C, strain sse1, stronger effect = lower value 1.06 | locus YPL240C, strain hsp82, stronger effect = lower value 1.01 | [2] 0.981 | locus YPR119W, strain clb2, stronger effect = lower value 0.979 | locus YPR141C, strain kar3, stronger effect = lower value 0.963 | locus YPR163C, strain tif3, stronger effect = lower value 0.992 | locus YPR167C, strain met16, stronger effect = lower value 1 | strain wtn01, stronger effect = lower value 0.935
active: locus YAL021C, strain ccr4, stronger effect = lower value 0.894 | locus YDR137W, strain rgp1, stronger effect = lower value 1.39 [resistant] | locus YKL009W, strain mrt4, stronger effect = lower value 0.864 | locus YLR262C, strain YPT6 (second series), stronger effect = lower value 1.22 [resistant]
